Results filed as inconclusive are left out. Where a call stands in place of a potency, no number is given. Unmarked numbers belong to inactive results. Activity calls are given as the source filed them. Calls follow the shape of the full dose curve.

A short description of this test: p53 small molecule agonists, cell-based qHTS assay: qHTS cell viability counter screen (AID 1963581). Also: nearly all actives have a fitted effect of over 45% in size. To be noted: p53RE-bla HCT-116 viability, ATP luminescence, 16 h; series mostly up to 66 µM; activity change, negative = cytotoxicity: at the top concentration. The method, boiled down: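 qHTS counter screen: 16 h compound exposure at 37 C of p53RE-bla HCT-116 cells (4,000 per well, seeded 5 h prior), cell viability by ATP luminescence.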
On to `O=C1O[C@H]([C@H](O)CO)C(O)=C1O`, for which the Potency result is “inactive”.
Still for that read-out and setting: as for `COC(=O)c1ccc(O)cc1`, the entry is “inactive”.
Regarding `S=c1nc[nH]c2nc[nH]c12`, the “activity change, negative = cytotoxicity” value is -25.9% [at 30.3 µM].
`C[C@]12CCC(=O)C=C1CC[C@@H]1[C@@H]2C(=O)C[C@@]2(C)[C@H]1CC[C@]2(O)C(=O)CO`: the Potency result is “inactive”.
The same measure, in the same setting: for `C/C=C/C(=O)N(CC)c1ccccc1C` the value was “inactive”; for `O=c1c(-c2ccc(O)cc2)coc2cc(O)cc(O)c12`, “inactive”; for `CN(N=O)C(=O)N[C@@H]1[C@@H](O)[C@H](O)[C@@H](CO)O[C@@H]1O`, “inactive”.
Regarding `CCCCC1C(=O)N(c2ccccc2)N(c2ccccc2)C1=O`, the Potency result is “inactive”.
In the case of `CC12CCC(CC1)C(C)(C)O2`, the Potency entry was “inactive”.
Still for that read-out and setting: for `OC[C@@H](O)[C@@H](O)[C@H](O)[C@H](O)CO` the value was “inactive”; for `CCCN(CCC)S(=O)(=O)c1ccc(C(=O)O)cc1`, “inactive”; for `Cc1ncc([N+](=O)[O-])n1CCO`, “inactive”.
Take `CCCCOC(=O)c1ccc(N)cc1`: the “activity change, negative = cytotoxicity” value is -6.61%.
With `C#C[C@]1(O)CC[C@H]2[C@@H]3CCC4=CC(=O)CC[C@@H]4[C@H]3CC[C@@]21CC`, the Potency entry is “inactive”.
For the compound `c1ccc2c(c1)c1cccc3ccc4cccc2c4c31`, the Potency entry was “inactive”.
Still for that read-out and setting: as for `CC1(C)O[C@@H]2C[C@H]3[C@@H]4C[C@H](F)C5=CC(=O)CC[C@]5(C)[C@H]4[C@@H](O)C[C@]3(C)[C@]2(C(=O)CO)O1`, the entry is “inactive”; as for `CC(C)=CCC/C(C)=C/CO`, “inactive”; as for `CN1C(C(=O)Nc2ccccn2)=C(O)c2ccccc2S1(=O)=O`, “inactive”.
On to `Cc1noc(NS(=O)(=O)c2ccc(N)cc2)c1C`, for which the Potency result was “inactive”.
Take `Cc1cc(=O)n(-c2ccccc2)n1C`: the Potency result was “inactive”.

The record behind these values is PubChem BioAssay (Tox21).
